Here are results for 4 molecules from PubChem BioAssay (EPA / NIEHS).

Assay [1] can be described thus: ATG_GLI_CIS: Attagene CIS-FACTORIAL HepG2 Assay for human Zinc Finger Protein GLI1 (AID 2282945). The settings on record: HepG2, Attagene cis-factorial reporter mRNA, GLI element; actives raise or lower the signal. In outline: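 Bidirectional curve fits relative to DMSO, using reporter mRNA levels from RT-PCR plus capillary electrophoresis. Cells were HepG2 transiently carrying cis-regulated reporter constructs, harvested 24 h after dosing.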

In assay [2] the target is Bile acid receptor (Homo sapiens) (UniProt Q96RI1). The assay can be described thus: ATG_IR1_CIS: Attagene CIS-FACTORIAL HepG2 Assay for human Nuclear Receptor Subfamily 1 Group H Member 4 (NR1H4), IR1 submotif (AID 2282946). The settings on record: IR1 reporter transcription, actives raise or lower the signal. In outline:
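Cells (human HepG2) carry transiently transfected cis-promoter reporter transcription units. Compounds are incubated 24 h, total RNA is reverse-transcribed and amplified, and labelled fragments are resolved by capillary electrophoresis. Curves use DMSO as baseline.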

Assay [3] can be described thus: ATG_GRE_CIS: Attagene CIS-FACTORIAL HepG2 Assay for human Glucocorticoid Response Elements (GRE) (AID 2282947). The settings on record: HepG2 GRE cis-reporter, Attagene multiplex mRNA; actives raise or lower the signal. In outline: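 Transient MRTU transfection of human HepG2 liver cells; cis-regulated reporters report endogenous factors. 24 h dosing → RNA isolation → RT-PCR → 6-FAM primer extension → HpaI cut → CE fragment analysis. Bidirectional fit, DMSO negative control.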

Assay [4] can be described thus: ATG_ISRE_CIS: Attagene CIS-FACTORIAL HepG2 Assay for human Interferon Regulatory Factor 1 (IRF1) binding to an Interferon-Stimulated Response Element (ISRE) (AID 2282948). The following applies: HepG2 ISRE cis-reporter (Attagene), mRNA transcription readout; actives raise or lower the signal. In outline: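 Cell-based cis-reporter assay; HepG2; 24 h exposure; reporter mRNA by RT-PCR plus capillary electrophoresis fluorescence; activity in either direction scored relative to DMSO.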

The nature of assay [5]: ATG_M_32_CIS: Attagene CIS-FACTORIAL HepG2 Assay for M32 Transcription Factor (Internal Marker) (AID 2282949).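 Also: background control marker of the multiplexed CIS panel rather than a real target.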 The following applies: HepG2 Attagene cis-factorial M32 reporter, mRNA; actives raise or lower the signal. In outline:
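Fluorescent capillary electrophoresis peaks of HpaI-digested, FAM-labelled RT-PCR reporter products give the signal. Source: transiently transfected human liver HepG2 cells, 24 h after chemical dosing; bidirectional fitting against DMSO.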

Assay [6] can be described thus: ATG_M_06_CIS: Attagene CIS-FACTORIAL HepG2 Assay for M06 Transcription Factor (Internal Marker) (AID 2282950). The following applies: HepG2 Attagene CIS-FACTORIAL M06 internal marker reporter; actives raise or lower the signal. In outline: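 Fluorescence-labelled RT-PCR products from cis-promoter reporter units, cut with HpaI and resolved by capillary electrophoresis, give the signal. Cells are human HepG2, dosed for 24 h. Serves as background control, fitted relative to DMSO.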

Assay [7] has as its target Hypoxia-inducible factor 1-alpha (Homo sapiens) (UniProt Q16665). The assay can be described thus: ATG_HIF1a_CIS: Attagene CIS-FACTORIAL HepG2 Assay for human Hypoxia Inducible Factor 1 (HIF1A) (AID 2282951). The settings on record: HepG2 Attagene cis-factorial HIF1a reporter transcription; actives raise or lower the signal. In outline: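 In this multiplexed cell assay, HepG2 cells bearing transfected cis reporters are dosed for 24 h and reporter mRNA is read by RT-PCR plus capillary electrophoresis; signal increases and decreases are both scored against DMSO.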

The target in assay [8] is Hepatocyte nuclear factor 6 (Homo sapiens) (UniProt Q9UBC0). Briefly: ATG_HNF6_CIS: Attagene CIS-FACTORIAL HepG2 Assay for human Hepatocyte Nuclear Factor 6 (HNF6) (AID 2282952). The following applies: HepG2 Attagene cis-factorial HNF6 reporter transcription; actives raise or lower the signal. In outline: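 Cells are HepG2 carrying transiently transfected cis-promoter reporter units. Treatment lasts 24 h, after which reporter transcripts are reverse-transcribed, amplified, FAM-labelled and sized by capillary electrophoresis. DMSO serves as baseline.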

Assay [9] addresses Heat shock factor protein 1 (Homo sapiens) (UniProt Q00613). The assay can be described thus: ATG_HSE_CIS: Attagene CIS-FACTORIAL HepG2 Assay for human Heat Shock Transcription Factor 1 (HSE) (AID 2282953). The following applies: HepG2 HSE cis-reporter, Attagene RNA transcription; actives raise or lower the signal. In outline: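 After a 24 h incubation with test chemical, transfected HepG2 cells were harvested for RNA; reporter transcripts were measured by RT-PCR and capillary electrophoresis. Values reflect gain or loss of signal relative to DMSO.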

The nature of assay [10]: ATG_MRE_CIS: Attagene CIS-FACTORIAL HepG2 Assay for human Metal Responsive Element (MRE) (AID 2282954). The settings on record: HepG2 MRE cis-reporter transcription, Attagene multiplex; actives raise or lower the signal. In outline: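 Transient MRTU transfection of HepG2 (FuGene 6); 24 h dosing; total RNA → oligo(dT) RT, PCR, 6-FAM primer extension, HpaI cut, CE. Bidirectional fit vs DMSO.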

A short description of assay [11]: ATG_PBREM_CIS: Attagene CIS-FACTORIAL HepG2 Assay for human Phenobarbital-responsive Enhancer Module (PBREM) (AID 2282955). The settings on record: HepG2 PBREM cis-reporter, Attagene multiplexed transcription; actives raise or lower the signal. In outline: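 After a 24 h incubation with test chemical, transfected HepG2 cells yield total RNA; reporter-specific RT-PCR products are fluorescently labelled, HpaI-digested and resolved by capillary electrophoresis against ROX size standards.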

The nature of assay [12]: ATG_PXRE_CIS: Attagene CIS-FACTORIAL HepG2 Assay for human Pregnane X Receptor Element (PXRE) (AID 2282957). The following applies: HepG2 Attagene CIS-FACTORIAL PXRE reporter, mRNA; actives raise or lower the signal. In outline: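 Multiplexed cis-reporter assay in transiently transfected human HepG2 cells; 24 h chemical exposure. Reporter transcripts quantified by RT-PCR with fluorescent labeling and capillary electrophoresis.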

A short description of assay [13]: ATG_PPRE_CIS: Attagene CIS-FACTORIAL HepG2 Assay for human Peroxisome Proliferator-activated Response Element (PPRE) (AID 2282958). The following applies: HepG2 PPRE cis-element reporter, Attagene transcription factor profiling; actives raise or lower the signal. In outline:
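Multiplexed reporter transcription units under cis-regulatory promoters were transfected into HepG2 cells to capture endogenous factor activity. A 24 h incubation preceded RNA isolation and fluorescent RT-PCR fragment analysis.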

Assay [14] is described as follows: ATG_RORE_CIS: Attagene CIS-FACTORIAL HepG2 Assay for human RAR-related Orphan Receptor Element (RORE) (AID 2282959). The following applies: HepG2 Attagene cis-factorial RORE reporter, mRNA; actives raise or lower the signal. In outline: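 Fluorescence intensity of reporter-specific cDNA fragments, separated by capillary electrophoresis, gives the signal. Source: HepG2 liver cells transiently transfected with cis-element reporters and exposed 24 h; DMSO-normalized bidirectional fit.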

Assay [15] in a line: ATG_Sox_CIS: Attagene CIS-FACTORIAL HepG2 Assay for human SRY-box transcription factor (SOX) (AID 2282960). The following applies: HepG2 Attagene cis-factorial SOX reporter, mRNA; actives raise or lower the signal. In outline: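 After 24 h of chemical treatment, transfected HepG2 reporter cells are lysed for total RNA. Transcript levels come from RT-PCR with labelled primer extension and capillary electrophoresis, analysed bidirectionally versus DMSO.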

Assay [16] has as its target Transcription factor Sp1 (Homo sapiens) (UniProt P08047). The assay can be described thus: ATG_Sp1_CIS: Attagene CIS-FACTORIAL HepG2 Assay for human Specificity Protein 1 (Sp1) (AID 2282961). The settings on record: HepG2 Sp1 cis-reporter transcription, actives raise or lower the signal. In outline:
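Sp1-driven reporter mRNA, read as capillary electrophoresis fluorescence after RT-PCR, in transiently transfected HepG2 cells dosed for 24 h; signal change in either direction relative to DMSO.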

Assay [17] is described as follows: ATG_SREBP_CIS: Attagene CIS-FACTORIAL HepG2 Assay for human Sterol Regulatory Element Binding (SREBP) (AID 2282962). The following applies: HepG2 Attagene cis-factorial SREBP reporter, mRNA; actives raise or lower the signal. In outline:
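mRNA induction of transfected cis-promoter reporters in HepG2 cells, 24 h post-dose. Detection: RT-PCR with 6-FAM-labelled products, HpaI digest, capillary electrophoresis. DMSO served as negative control and baseline.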

The target of assay [18] is Signal transducer and activator of transcription 3 (Homo sapiens) (UniProt P40763). Briefly: ATG_STAT3_CIS: Attagene CIS-FACTORIAL HepG2 Assay for human Signal Transducer and Activator of Transcription 3 (STAT3) (AID 2282963). The following applies: HepG2, Attagene cis-factorial STAT3 reporter transcription; actives raise or lower the signal. In outline: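 Endogenous STAT3-responsive cis-element activity was read in transiently transfected HepG2 cells after 24 h treatment. Reporter transcripts were quantified via RT-PCR and capillary electrophoresis, with DMSO as negative control and bidirectional curve fitting.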

The nature of assay [19]: ATG_TA_CIS: Attagene CIS-FACTORIAL HepG2 Assay for human TA Basal Promoter (AID 2282964). The following applies: HepG2 Attagene CIS-factorial TA basal promoter reporter; actives raise or lower the signal. In outline:
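Multiplexed mRNA reporter assay, HepG2, 24 h. Reporter cDNA amplified, 6-FAM primer-extended, HpaI-cut, CE-sized; DMSO = negative control and baseline.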

For assay [20], the target named is Paired box protein Pax-6 (Homo sapiens) (UniProt P26367). Briefly: ATG_Pax6_CIS: Attagene CIS-FACTORIAL HepG2 Assay for human Paired Box 6 (PAX6) (AID 2282956). The settings on record: HepG2 CIS-FACTORIAL PAX6 reporter transcription, RNA readout; actives raise or lower the signal. In outline: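 Multiplexed cis-reporter HepG2 system; 24 h treatment; reporter mRNA read by RT-PCR/CE fluorescence; bidirectional fit vs DMSO.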

Calls of active or inactive are those of the source. The calls were made as follows: active = hit-call score of the fitted dose curve at least 0.9, where 1 is the maximum; inactive = score below 0.9.

Usually AC50 stands for the concentration at which the activity in the assay is half-maximal.

Chain of Hypoxia-inducible factor 1-alpha (Homo sapiens) (Q16665 whole entry, looked up): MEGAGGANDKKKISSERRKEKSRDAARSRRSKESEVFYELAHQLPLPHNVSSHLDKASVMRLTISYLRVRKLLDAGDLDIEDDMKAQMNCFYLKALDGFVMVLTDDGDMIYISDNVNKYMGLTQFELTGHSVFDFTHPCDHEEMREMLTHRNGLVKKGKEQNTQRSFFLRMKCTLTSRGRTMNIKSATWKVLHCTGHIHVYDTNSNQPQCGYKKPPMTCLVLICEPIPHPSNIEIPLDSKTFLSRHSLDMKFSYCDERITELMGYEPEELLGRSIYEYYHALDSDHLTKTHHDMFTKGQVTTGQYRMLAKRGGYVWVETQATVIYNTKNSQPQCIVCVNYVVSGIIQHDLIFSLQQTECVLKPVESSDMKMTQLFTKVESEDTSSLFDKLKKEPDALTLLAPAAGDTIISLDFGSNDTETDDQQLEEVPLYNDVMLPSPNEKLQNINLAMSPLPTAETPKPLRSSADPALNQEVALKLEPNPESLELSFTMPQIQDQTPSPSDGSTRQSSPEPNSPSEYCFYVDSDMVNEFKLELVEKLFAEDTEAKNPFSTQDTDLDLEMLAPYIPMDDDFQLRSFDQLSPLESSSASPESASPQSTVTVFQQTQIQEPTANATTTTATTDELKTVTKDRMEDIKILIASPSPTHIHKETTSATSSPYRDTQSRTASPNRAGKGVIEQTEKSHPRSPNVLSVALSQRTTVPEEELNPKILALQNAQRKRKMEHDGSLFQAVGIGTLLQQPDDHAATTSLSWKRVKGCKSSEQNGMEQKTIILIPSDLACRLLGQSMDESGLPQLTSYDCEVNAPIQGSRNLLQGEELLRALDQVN
Chain of Transcription factor Sp1 (Homo sapiens) (P08047 whole entry, looked up): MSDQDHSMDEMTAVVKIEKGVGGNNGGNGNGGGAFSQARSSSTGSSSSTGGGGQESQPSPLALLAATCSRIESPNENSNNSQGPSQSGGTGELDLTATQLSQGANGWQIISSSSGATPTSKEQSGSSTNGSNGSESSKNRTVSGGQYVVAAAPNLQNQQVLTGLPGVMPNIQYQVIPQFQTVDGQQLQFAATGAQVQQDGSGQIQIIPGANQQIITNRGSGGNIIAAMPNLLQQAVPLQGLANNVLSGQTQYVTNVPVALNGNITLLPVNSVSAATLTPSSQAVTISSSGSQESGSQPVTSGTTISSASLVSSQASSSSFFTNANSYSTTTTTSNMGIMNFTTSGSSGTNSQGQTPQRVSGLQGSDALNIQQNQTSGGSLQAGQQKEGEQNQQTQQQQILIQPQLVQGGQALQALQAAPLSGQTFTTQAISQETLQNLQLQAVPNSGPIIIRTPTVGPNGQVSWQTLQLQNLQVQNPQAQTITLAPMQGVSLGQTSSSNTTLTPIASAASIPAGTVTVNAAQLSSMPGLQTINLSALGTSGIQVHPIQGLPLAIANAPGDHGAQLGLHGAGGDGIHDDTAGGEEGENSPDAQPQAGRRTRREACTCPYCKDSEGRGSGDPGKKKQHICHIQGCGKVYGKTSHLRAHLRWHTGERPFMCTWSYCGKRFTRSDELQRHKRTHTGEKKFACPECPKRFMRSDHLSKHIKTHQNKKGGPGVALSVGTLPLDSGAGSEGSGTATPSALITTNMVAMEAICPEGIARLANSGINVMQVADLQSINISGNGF
Chain of Heat shock factor protein 1 (Homo sapiens) (Q00613 whole entry, looked up): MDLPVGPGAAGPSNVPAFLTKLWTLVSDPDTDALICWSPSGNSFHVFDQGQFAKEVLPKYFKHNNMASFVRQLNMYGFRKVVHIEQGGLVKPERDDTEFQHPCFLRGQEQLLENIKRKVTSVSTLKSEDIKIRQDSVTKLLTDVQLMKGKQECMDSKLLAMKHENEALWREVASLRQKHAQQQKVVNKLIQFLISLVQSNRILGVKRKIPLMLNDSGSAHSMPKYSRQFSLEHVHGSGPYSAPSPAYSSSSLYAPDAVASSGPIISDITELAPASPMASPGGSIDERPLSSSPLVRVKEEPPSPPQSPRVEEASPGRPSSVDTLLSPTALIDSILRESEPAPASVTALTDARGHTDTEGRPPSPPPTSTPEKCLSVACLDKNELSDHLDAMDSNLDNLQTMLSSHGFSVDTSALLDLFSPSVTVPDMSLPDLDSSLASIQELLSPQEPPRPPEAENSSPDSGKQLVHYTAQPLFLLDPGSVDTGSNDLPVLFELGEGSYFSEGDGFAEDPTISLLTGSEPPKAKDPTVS
Chain of Bile acid receptor (Homo sapiens) (Q96RI1 whole entry, looked up, the tested form may be a part): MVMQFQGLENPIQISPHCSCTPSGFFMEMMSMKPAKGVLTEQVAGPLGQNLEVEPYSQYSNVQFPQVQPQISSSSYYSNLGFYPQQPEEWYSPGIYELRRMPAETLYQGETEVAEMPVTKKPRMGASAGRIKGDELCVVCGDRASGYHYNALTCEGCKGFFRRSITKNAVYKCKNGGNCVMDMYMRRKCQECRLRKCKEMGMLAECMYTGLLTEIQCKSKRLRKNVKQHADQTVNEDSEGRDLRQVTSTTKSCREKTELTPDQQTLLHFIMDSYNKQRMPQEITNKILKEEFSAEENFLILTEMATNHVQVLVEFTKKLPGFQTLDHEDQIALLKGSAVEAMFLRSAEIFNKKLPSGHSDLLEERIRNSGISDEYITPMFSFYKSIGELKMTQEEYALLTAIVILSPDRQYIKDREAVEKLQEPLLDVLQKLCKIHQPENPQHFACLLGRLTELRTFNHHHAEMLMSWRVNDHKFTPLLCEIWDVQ
Chain of Hepatocyte nuclear factor 6 (Homo sapiens) (Q9UBC0 whole entry, looked up): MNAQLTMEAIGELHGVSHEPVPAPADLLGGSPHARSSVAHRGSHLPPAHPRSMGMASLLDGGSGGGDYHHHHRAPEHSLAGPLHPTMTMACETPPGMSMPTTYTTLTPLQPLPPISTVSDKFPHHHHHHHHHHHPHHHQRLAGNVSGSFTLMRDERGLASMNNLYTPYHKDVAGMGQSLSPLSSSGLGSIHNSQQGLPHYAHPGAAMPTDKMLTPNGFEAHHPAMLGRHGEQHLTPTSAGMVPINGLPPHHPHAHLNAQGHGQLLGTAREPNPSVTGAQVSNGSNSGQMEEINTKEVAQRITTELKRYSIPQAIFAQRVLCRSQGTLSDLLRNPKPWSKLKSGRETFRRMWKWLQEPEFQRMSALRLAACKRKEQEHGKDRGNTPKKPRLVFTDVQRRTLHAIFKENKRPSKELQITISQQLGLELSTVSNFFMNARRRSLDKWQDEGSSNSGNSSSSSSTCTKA
Chain of Signal transducer and activator of transcription 3 (Homo sapiens) (P40763 whole entry, looked up): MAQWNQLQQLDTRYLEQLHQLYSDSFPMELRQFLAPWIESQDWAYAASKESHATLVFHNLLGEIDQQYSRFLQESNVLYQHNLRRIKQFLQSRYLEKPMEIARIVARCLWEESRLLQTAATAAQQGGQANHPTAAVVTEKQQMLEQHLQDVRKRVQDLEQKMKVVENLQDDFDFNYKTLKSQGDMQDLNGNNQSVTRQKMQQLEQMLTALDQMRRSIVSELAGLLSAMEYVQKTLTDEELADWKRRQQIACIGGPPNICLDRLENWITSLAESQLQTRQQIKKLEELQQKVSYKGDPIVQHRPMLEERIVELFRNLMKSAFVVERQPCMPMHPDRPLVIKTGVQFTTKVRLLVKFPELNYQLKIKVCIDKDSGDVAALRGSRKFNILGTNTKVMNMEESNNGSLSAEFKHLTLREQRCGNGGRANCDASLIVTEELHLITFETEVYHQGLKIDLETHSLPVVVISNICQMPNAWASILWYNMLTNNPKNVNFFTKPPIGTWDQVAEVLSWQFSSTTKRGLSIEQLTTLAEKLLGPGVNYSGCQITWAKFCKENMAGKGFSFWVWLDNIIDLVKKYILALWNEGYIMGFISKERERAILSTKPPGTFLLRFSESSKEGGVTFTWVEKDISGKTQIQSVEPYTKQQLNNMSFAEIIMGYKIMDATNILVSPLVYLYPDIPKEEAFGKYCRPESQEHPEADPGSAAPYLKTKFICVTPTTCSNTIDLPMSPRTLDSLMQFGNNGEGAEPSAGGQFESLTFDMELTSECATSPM
Chain of Paired box protein Pax-6 (Homo sapiens) (P26367 whole entry, looked up): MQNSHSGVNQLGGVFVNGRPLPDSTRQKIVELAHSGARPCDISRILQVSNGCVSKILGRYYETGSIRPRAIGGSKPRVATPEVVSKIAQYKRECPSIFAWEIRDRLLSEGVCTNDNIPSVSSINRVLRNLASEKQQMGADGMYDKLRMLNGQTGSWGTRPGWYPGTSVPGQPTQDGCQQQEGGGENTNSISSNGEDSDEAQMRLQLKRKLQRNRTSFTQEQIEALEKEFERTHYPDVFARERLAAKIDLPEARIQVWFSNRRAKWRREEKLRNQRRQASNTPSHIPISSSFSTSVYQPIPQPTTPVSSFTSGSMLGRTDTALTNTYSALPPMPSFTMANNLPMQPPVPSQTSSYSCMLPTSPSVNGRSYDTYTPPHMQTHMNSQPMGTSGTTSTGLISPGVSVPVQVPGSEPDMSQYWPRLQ

Turning to `O=C(Cl)c1ccc(Cl)cc1Cl`, the molecule was classed as inactive in assay [1], in assay [2], in assay [3], in [4], in [5] and in assay [6]. Further, the molecule was called inactive in assay [7], in assay [8], in [10], in assay [11], in [13] and in assay [14]. Besides, the molecule was classed as inactive in [15], in assay [16], in assay [17] and in [18]. In addition, the AC50 in assay [9] was 163 µM (active); in assay [12] it was 27.3 µM (active).
For the molecule `O=C(O)CCC(F)(F)C(F)(F)C(F)(F)F`, the result in assay [1], in assay [2], in assay [3], in assay [4], in assay [5] and in [6] was inactive. Also, the molecule was classed as inactive in assay [7], in assay [8], in assay [9], in assay [10], in [11] and in [12]. Also, the result in assay [13], in assay [14], in assay [15], in [16], in assay [17] and in assay [18] was inactive. Also, the result in assay [19] was inactive.
With `NS(=O)(=O)C(F)(F)C(F)(F)C(F)(F)C(F)(F)C(F)(F)C(F)(F)F`, the call in [1], in assay [2], in assay [3], in [4], in assay [5] and in [6] was inactive. The outcome in assay [7], in assay [8], in [9], in assay [11], in assay [14] and in assay [15] was inactive. Further, the result in assay [16], in assay [17] and in [19] was inactive. The values for the AC50 in assay [10], in assay [12] and in [13] were 59 µM (active), 41 µM (active) and 50.2 µM (active), respectively.
With `N#Cc1ccccc1O`, the molecule was classed as inactive in assay [1], in assay [2], in assay [3], in [4], in assay [5] and in [6]. For the same molecule, the molecule was classed as inactive in [7], in assay [8], in [9], in [10], in assay [20] and in assay [12]. Also, the molecule was called inactive in assay [13], in assay [14], in assay [15], in assay [16], in assay [17] and in [18]. In addition, in [19], the outcome was inactive.
